The list is not random: actives were taken first. Their share in the collection is about 3.1%.
MEKK2mut PB1 HTS – signal of MEK5 binding to mutant human MEKK2 PB1 domain; AID 1530; bead flow cytometry, Alexa488-MEK5 binding to MEKK2 mutant; percent response, % at 10 µM; 0.35% of 290,000 active; in the data active = percent response above about 24%, passing the limit was not always enough
PREPL inh – human PREPL enzyme inhibition; Q4J6C6; recombinant PREPL, fluorescence polarization activity-based probe; inhibition, % at 5.96 µM; 0.68% of 320,000 active; in the data active = inhibition above about 43%
Target sequence (Q4J6C6 whole entry, looked up): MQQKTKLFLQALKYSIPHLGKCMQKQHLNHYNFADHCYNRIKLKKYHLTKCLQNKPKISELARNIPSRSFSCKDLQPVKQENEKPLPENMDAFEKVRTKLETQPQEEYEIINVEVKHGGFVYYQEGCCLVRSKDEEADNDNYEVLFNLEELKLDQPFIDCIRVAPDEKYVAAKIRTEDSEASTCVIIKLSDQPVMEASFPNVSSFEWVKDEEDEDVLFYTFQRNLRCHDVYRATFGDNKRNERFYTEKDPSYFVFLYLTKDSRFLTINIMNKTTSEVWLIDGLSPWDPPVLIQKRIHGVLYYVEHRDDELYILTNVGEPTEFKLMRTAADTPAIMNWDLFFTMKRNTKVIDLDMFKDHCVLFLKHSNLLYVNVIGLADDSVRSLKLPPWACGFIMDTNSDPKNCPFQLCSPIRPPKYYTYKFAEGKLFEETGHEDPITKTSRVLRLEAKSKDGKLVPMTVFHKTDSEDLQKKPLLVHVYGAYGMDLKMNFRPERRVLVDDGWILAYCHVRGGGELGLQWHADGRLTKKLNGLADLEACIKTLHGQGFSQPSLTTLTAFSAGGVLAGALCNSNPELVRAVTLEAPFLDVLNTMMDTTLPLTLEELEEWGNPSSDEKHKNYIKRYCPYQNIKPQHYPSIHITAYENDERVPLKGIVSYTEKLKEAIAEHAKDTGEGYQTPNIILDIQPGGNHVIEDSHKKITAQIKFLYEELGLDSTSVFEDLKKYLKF
MEKK3 PB1 HTS – raises or lowers MEK5 binding to the human MEKK3 PB1 domain | 1.4% of 290,000 active | Q99759 | binding response (% of control), % at 10 µM | bead-based flow cytometry, Alexa488-MEK5 binding to MEKK3; actives lie on both sides; 0 = blocked by unlabeled MEK5, 100 = vehicle;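 active = binding response more than 3 SD above or below the average of its plate-row segment, actives on both sides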;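 note: Alexa488 bead fluorescence after subtracting the streptavidin-only scavenger bead signal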
MEKK2wt PB1 HTS – raises or lowers MEK5 binding to wildtype human MEKK2 PB1 domain | Q9Y2U5 | bead flow cytometry, Alexa488-MEK5 binding to MEKK2 WT; actives lie on both sides | binding response (% of control), % at 10 µM | 1.1% of 290,000 active; in the data active = binding response below about 67% or above about 130%
ATG4B inh – inhibitors of human ATG4B cysteine protease. inhibition, % at 8.33 µM. ATG4B cleavage of LC3-PLA2, NBD-HPC fluorescence, 1 h. 0.51% of 340,000 active. Q9Y4P1; in the data active = inhibition above about 40%
UBC13 inh – human UBC13 polyubiquitination inhibition. 0.47% of 330,000 active. P61088. inhibition, % at 20 µM. UBC13 polyubiquitin chain formation, TR-FRET; in the data active = inhibition above about 45%, passing the limit was not always enough
MEKK2wt confirm – raises or lowers MEK5 binding to wildtype human MEKK2, retest; shares compounds with MEKK3 PB1 HTS; bead flow cytometry, Alexa488-MEK5 binding to MEKK2 WT; actives lie on both sides; binding response (% of control), % at 10 µM; 2.4% of 5,900 active; in the data active = binding response below about 16% or above about 210%; inactive = in between
MEKK2mut-MEK5 – signal of MEK5 binding to mutant human MEKK2, retest | shares compounds with MEKK3 PB1 HTS | bead flow cytometry, Alexa488-MEK5 binding to MEKK2 mutant | percent response, % at 10 µM | 2% of 5,900 active | AID 1893; in the data active = percent response mostly above about 71%, no sharp cut-off; inactive = mostly below about 38%;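 note: higher means compound restores mutant binding toward wildtype level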
MEKK3-MEK5 inh – confirmation of inhibitors of MEK5 binding to human MEKK3 | shares compounds with MEKK3 PB1 HTS | bead flow cytometry, Alexa488-MEK5 binding to MEKK3; hits give low values | binding response (% of control), % at 10 µM | 1.8% of 5,900 active;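 active = binding response below 72% of control, or above a set upper limit, though filed actives all read lower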;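 note: lower values mean stronger disruption of MEK5 binding to MEKK3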
Each line names hits and unclear results; the compound was inactive in the other large screens (follow-up assays come after a bar, where shown); [ ] = remark or other dose.

N#Cc1ccc(/C=N/NC(=O)c2cc(-c3cccs3)nc3ccccc23)cc1	none
COc1ccc(C2(SCC(N)C(=O)O)c3ccccc3-c3ccccc32)cc1 (stereo unspecified)	none (no result: MEKK2mut PB1 HTS, PREPL inh, MEKK3 PB1 HTS, MEKK2wt PB1 HTS, UBC13 inh)
CCn1nnnc1-c1ccc(OC)c(S(=O)(=O)NCCc2ccccc2)c1	MEKK3 PB1 HTS 45[inhibitor] | MEKK2wt confirm inactive | MEKK2mut-MEK5 inactive | MEKK3-MEK5 inh inactive
O=C(c1cnn(C(=O)c2ccco2)c1)c1cc(F)ccc1O	none (no result: MEKK2mut PB1 HTS, MEKK3 PB1 HTS, MEKK2wt PB1 HTS)
Cc1cccc(NC(=O)c2ccc([N+](=O)[O-])cc2Cl)n1	MEKK3 PB1 HTS 137 | MEKK2wt confirm inactive | MEKK2mut-MEK5 inactive | MEKK3-MEK5 inh inactive
COc1cc(/C=C(\C#N)C(=O)Nc2ccccc2C(=O)O)cc(Cl)c1OC	MEKK3 PB1 HTS 43[inhibitor] | MEKK2wt confirm inactive | MEKK2mut-MEK5 inactive | MEKK3-MEK5 inh inactive
CC(C)CC(=O)N=C1SC2CS(=O)(=O)CC2N1Cc1ccccc1 (stereo unspecified)	MEKK3 PB1 HTS 195 | MEKK2wt confirm inactive | MEKK2mut-MEK5 inactive | MEKK3-MEK5 inh inactive
Cc1nc2c(-c3ccc(F)cc3)c(C)nn2c(C)c1CCC(=O)Nc1ccccc1	none
N#C/C(=C\c1cn(Cc2ccc(F)cc2)c2ccccc12)C(=O)NCc1ccco1	MEKK3 PB1 HTS 129 | MEKK2wt confirm inactive | MEKK2mut-MEK5 inactive | MEKK3-MEK5 inh inactive
O=C(Nc1nnc(-c2ccncc2)o1)c1ccccc1F	MEKK3 PB1 HTS 129 | MEKK2wt confirm inactive | MEKK2mut-MEK5 inactive | MEKK3-MEK5 inh inactive
COc1ccc(/C=N/Nc2nc(-c3cccnc3)nc3ccccc23)cc1OC	none
Cc1ccc(C(=O)N/C(=C\c2ccc(-c3ccccc3[N+](=O)[O-])o2)C(=O)NCCCN(C)C)cc1	MEKK2mut PB1 HTS 25 | MEKK2wt confirm inactive | MEKK2mut-MEK5 inactive | MEKK3-MEK5 inh inactive
O=c1nc2n(c3ncccc13)CCCCC2	none
Cc1ccc(CNC(=O)C2CC(=O)N(CCC(C)C)C2)cc1 (stereo unspecified)	MEKK3 PB1 HTS 5.0[inhibitor], MEKK2wt PB1 HTS 8.0[inhibitor] | MEKK2wt confirm inactive | MEKK2mut-MEK5 inactive | MEKK3-MEK5 inh inactive
Oc1ccc(C[C@@H]2CNCCN2CCc2cc(C(F)(F)F)cc(C(F)(F)F)c2)cc1	none (no result: MEKK2mut PB1 HTS, MEKK3 PB1 HTS, MEKK2wt PB1 HTS)
COC(=O)c1c(NC(=O)Cc2ccccc2)sc2c1CC(C)(C)NC2(C)C	none
Cc1cc(Nc2cccc(F)c2)nc(NCc2ccccc2)n1	MEKK2wt PB1 HTS 142 | MEKK2wt confirm inactive | MEKK2mut-MEK5 inactive | MEKK3-MEK5 inh inactive
O=C(CSC1=NCCS1)c1ccc(Cl)cc1	MEKK2mut PB1 HTS 129, MEKK2wt PB1 HTS 282 | MEKK2wt confirm inactive | MEKK2mut-MEK5 inactive | MEKK3-MEK5 inh inactive
COCC(C)n1c(COc2ccccc2F)nnc1SCC(=O)Nc1oc(C)c2c(C)n[nH]c(=O)c12 (stereo unspecified)	none (no result: MEKK2mut PB1 HTS, MEKK3 PB1 HTS, MEKK2wt PB1 HTS)
CC(C)(C)NC(=S)NCC1CC1	none
CCOCC(=O)N1CCN(c2ccccc2OC)CC1	MEKK2mut PB1 HTS 53 | MEKK2wt confirm inactive | MEKK2mut-MEK5 inactive | MEKK3-MEK5 inh inactive
N#C/C(=C/c1ccc(N2CCCCC2)o1)c1cccc(F)c1	none
Cc1ccc(N=C(NOC(=O)c2ccccc2)c2nonc2N)c(C)c1	none
Cc1cccc(CSc2nc3sc(C)c(C)c3c(=O)n2Cc2ccco2)c1	none
CCOc1ccc(NC(=O)CCC(=O)Oc2ccc(C)cc2)cc1	none
COc1cccc(NC(=O)N2CCN(c3cccc(C)c3C)CC2)c1	MEKK3 PB1 HTS 0.0[inhibitor], MEKK2wt PB1 HTS 0.0[inhibitor] | MEKK2wt confirm inactive | MEKK2mut-MEK5 inactive | MEKK3-MEK5 inh inactive
